From PubChem BioAssay (Tox21)
Inconclusive results are not listed. A call without a number means that no potency is given here. The source made the active and inactive calls. The call rests on the fitted dose curve; in most records, active means well fitted activation curve with a large enough effect in the repeat runs; inconclusive means weak or mixed curves; inactive means flat fitted curve, though single readings scatter.

Assay: A CellTox Green Cytotoxicity Assay to monitor cytotoxicity in HEK293 cells - 16 hour (AID 1224888); further: nearly all actives have a fitted effect of over 35% in size
Details: CellTox Green fluorescence; series mostly up to 76.8 µM
Excerpt: National Center for Advancing Translational Sciences [NCATS]
NIH Chemical Genomics Center [NCGC]
U.S. Environmental Protection Agency [EPA]
National Institutes of Environmental Health Sciences [NIEHS]
National Toxicology Program [NTP]
Cell-based models are critical for drug discovery. Determining the natural cytotoxic effects resulting from test compounds is an essential research activity. A CellTox Green Cytotoxicity Assay to monitor cytotoxicity in real time of continues cell culture during 40 hours of the compound treatment was used to screen Tox21 10K library compounds in Hek293 cells. CellTox Green Cytotoxicity Assay is a nonlytic, homogeneous, biofluorescent method to measure cytotoxicity in cell culture after experimental manipulation. The assay system uses a proprietary asymmetric cyanine dye that is excluded from viable cells but preferentially stains the dead cell's DNA. […] Viable cells produce no appreciable increases in fluorescence. Therefore, the fluorescence signal produced by the binding interaction with dead cell DNA is proportional to cytotoxicity.
The mixture of Hek293 cell suspension and reagents were dispensed at 600cells/6 ul/well in 1536-well tissue culture treated black solid bottom plates using a Multidrop dispenser. After the assay plates were incubated at a 37 C/5% CO2 incubator for 5 hours, 23 nL of compounds dissolved in DMSO, positive and negative controls was transferred to the assay plate by a pintool work station. The plates were incubated at 37 C for 40 hours. The fluorescence intensity were measured at 0h, 8h, 16h, 24h, 32h and 40h time points using ViewLux plate reader during compound treatment.
Potency means the concentration at half of the fitted maximal effect.

Row | SMILES | Potency | activity change
1 | O=c1[nH][nH]c(=O)c2cc([N+](=O)[O-])ccc12 | inactive | 
2 | O=C(O)CNC(=O)c1ccccc1I | inactive | 
3 | CCN(CC)CC(=O)Nc1c(C)cccc1C(=O)OC | inactive | 
4 | CCOc1ncc(F)c(=O)[nH]1 | inactive | 
5 | CCC(CO)(CO)[N+](=O)[O-] | inactive | 
6 | Nc1ccn([C@H]2CS[C@@H](CO)O2)c(=O)n1 | inactive | 
7 | Nc1c(Cl)cc(Cl)cc1[N+](=O)[O-] | inactive | 
8 | CCCCOC(=O)CCCCC(=O)OCCCC | inactive | 
9 | N[C@@H](Cc1cc(I)c(O)c(I)c1)C(=O)O | inactive | 
10 | C[C@@H]1C[C@H]2[C@@H]3CCC4=CC(=O)C=C[C@]4(C)[C@@]3(F)[C@@H](O)C[C@]2(C)[C@@]1(O)C(=O)COP(=O)(O)O | inactive | 
11 | O=NN(CCCl)C(=O)NCCCl | inactive | 
12 | CC(=O)OCC(=O)[C@@]1(OC(C)=O)[C@@H](C)C[C@H]2[C@@H]3C[C@H](F)C4=CC(=O)C=C[C@]4(C)[C@@]3(F)[C@@H](O)C[C@@]21C | inactive | 
13 | CCCCCCC(O)CCCCCCCCCCC(=O)OC (stereo not given) | inactive | 
14 | COc1cc(NCc2ccc3nc(N)nc(N)c3c2C)cc(OC)c1OC | inactive | 
15 | CC12CC3CC(C)(C1)CC(N)(C3)C2 | inactive | 
16 | O=C1CC[C@@H](C(=O)O)N1 | inactive | 
17 | CCCCCCCC(=O)OCCCCCC | inactive | 
18 | CCN(Cc1cccc(S(=O)(=O)O)c1)c1ccc(C(=C2C=CC(=[N+](CC)Cc3cccc(S(=O)(=O)O)c3)C=C2)c2ccccc2S(=O)(=O)[O-])cc1 | inactive | 
19 | C1=CCC2CC=CC2C1 (stereo not given) | inactive | 
20 | COc1cc(OC)c2ccc(=O)oc2c1 | inactive | 

Row | SMILES | Potency | activity change
21 | CCOC(=O)c1c(N)sc2c1CCN(Cc1ccccc1)C2 | inactive | 
22 | CCCCCCCCCCCCCOC(=O)CCSCCC(=O)OCCCCCCCCCCCCC |  | 17.2% [at 15.8 µM, stronger effect = higher value] (inactive)
23 | CO[C@@H]1[C@@H](OC)[C@H](C)[C@@](O)(CC(=O)O)O[C@H]1[C@H](C)[C@H]1O[C@@]2(CC[C@@](C)([C@H]3CC[C@@](C)([C@@H]4O[C@@H]([C@H]5O[C@](C)(O)[C@H](C)C[C@@H]5C)C[C@@H]4OC4C[C@H](OC)[C@@H](OC)[C@H](C)O4)O3)O2)C[C@H](O)[C@H]1C (stereo not given in full) | inactive | 
24 | CCCCCCCCCCCCCCCCCC(=O)OCC(CC)CCCC (stereo not given) | inactive | 
25 | O=C(O)/C=C/c1ccc(O)c(O)c1 | inactive | 
26 | [Cl][Nd]([Cl])[Cl] | inactive | 
27 | Cc1ccc(Cl)cc1N | inactive | 
28 | COC(OC)OC | inactive | 
29 | CC(=O)c1ccc[nH]1 | inactive | 
30 | CC1CCC(C(C)CS)CC1S (stereo not given) | 49 µM (active) | 
31 | NC(=O)CCCCC(N)=O | inactive | 
32 | O=C(O)c1ccc(O)cc1O | inactive | 
33 | CC(C)COC(=O)COc1cc(Cl)c(Cl)cc1Cl | inactive | 
34 | CC(=O)OCC(C)C | inactive | 
35 | CC(C(=O)O)c1ccc(C(=O)c2cccs2)cc1 (stereo not given) | inactive | 
36 | C=Cc1ccc(OC(C)=O)cc1 | inactive | 
37 | C=CC(=O)O | inactive | 
38 | Cc1cccc2sc(N)nc12 | inactive | 
39 | COC(=O)CC(C(C)=O)C(=O)OC (stereo not given) | inactive | 
40 | CC(C)OC(=O)c1ccccc1C(=O)OC(C)C | inactive | 
